According to the supplement of paper PMC4894684:
Where a name gives a salt, the structure may show the parent alone. ± gives the standard deviation of the averaged measurements.

What follows are molecules tested on Toxoplasma gondii RH (in HFF) (assay: parasite growth relative to the screen mean (all compounds = 100%); higher = less inhibition of parasite growth). Settings: 5 µM; 72 h; oxygen 21 %.
How it was run: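 Library compounds, held as 10 mM DMSO stocks, were pinned to 5 µM final onto confluent human foreskin fibroblasts in 96-well plates. The cells were infected within 2 h with RH β-Gal–GFP Toxoplasma (MOI 1:5), grown 72 h at 21% O2, and assayed for parasite number by CPRG β-Gal using in-plate standard curves. Growth is reported relative to the screen mean, in which all compounds = 100%, averaged over two screens, and CellTiter-Blue checked uninfected host-cell viability.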

Row | Structure (SMILES) | parasite growth
1 | C[C@@H]1O[C@@H](O[C@H]2C[C@@H](O)[C@]3(CO)[C@H]4[C@H](O)C[C@]5(C)[C@@H](C6=CC(=O)OC6)CC[C@]5(O)[C@@H]4CC[C@]3(O)C2)[C@H](O)[C@H](O)[C@H]1O [Ouabain] | 52.8 ± 8.2%
2 | CC(=O)[C@H]1CC[C@H]2[C@@H]3CC[C@H]4C[C@](C)(O)CC[C@]4(C)[C@H]3CC[C@]12C [Ganaxolone] | 147 ± 17%
3 | Oc1ccc2c3c1O[C@H]1c4[nH]c5c(c4C[C@@]4(O)[C@@H](C2)N(CC2CC2)CC[C@]314)C[C@@]1(O)[C@H]2Cc3ccc(O)c4c3[C@@]1(CCN2CC1CC1)[C@H]5O4 [nor-Binaltorphimine dihydrochloride] | 123 ± 3.2%
4 | OC(Cc1ccncc1)C(Cl)(Cl)Cl (stereo unspecified) | 133 ± 9.6%
5 | c1ccc2c(c1)OCC(C1=NCCN1)O2 (stereo unspecified) [Idazoxan hydrochloride] | 111 ± 8.1%
6 | c1ccc(C2CNCc3ccccc32)cc1 (stereo unspecified) [4-Phenyl-1,2,3,4-tetrahydroisoquinoline hydrochloride] | 98.2 ± 12%
7 | COc1ccc(C(=O)N2CCCC2=O)cc1 [Aniracetam] | 97.2 ± 53%
8 | CCCN1CCC[C@@H]2Cc3n[nH]cc3C[C@H]21 [(-)-Quinpirole hydrochloride] | 143.8 ± 1.3%
9 | CN1CC[C@@H]2CN3CCc4cccc(c43)[C@@H]2C1 [SDZ SER 082 fumarate] | 165 ± 19%
10 | CC[C@@H](CO)NC(=O)[C@@H]1C=C2c3cccc4[nH]cc(c34)C[C@H]2N(C)C1 [Methylergometrine maleate] | 177 ± 41%
11 | CN1Cc2ccccc2[C@@H]2c3cccc4[nH]cc(c34)C[C@H]21 | 132 ± 9.8%
